# PubChem BioAssay AID1851 (National Center for Advancing Translational Sciences (NCATS), 2009)
# Values joined by “and” are separate entries in the source; they are usually repeats but may differ in a detail not shown here. Identical values can stand only once. The campaign covered roughly 16,000 compounds. About 4,000 (25%) were called active. Another 26% or so got no clear call; they are omitted. Not all results are given here. A number with no mark means an inactive call. Calls come from the whole dose curve; as a rule, active = well fitted curve in the direction sought with a large enough effect; inconclusive = small, poorly fitted or top-dose-only effect, or effect the other way; inactive = no such curve, though single readings can be large or run the other way.
# Target: Cytochrome P450 2C9 (Homo sapiens) (UniProt P11712)
# Test: Cytochrome panel assay with activity outcomes
# Settings: recombinant CYP, pro-luciferin dealkylation, luminescence, p450-cyp2c9; series mostly up to 57.1 µM; activity, negative = inhibition: at the top concentration
# % is set by controls: 0 for no effect and ±100 for the full control effect.
# Cytochrome P450 2C9 (Homo sapiens), sequence (P11712 whole entry, looked up): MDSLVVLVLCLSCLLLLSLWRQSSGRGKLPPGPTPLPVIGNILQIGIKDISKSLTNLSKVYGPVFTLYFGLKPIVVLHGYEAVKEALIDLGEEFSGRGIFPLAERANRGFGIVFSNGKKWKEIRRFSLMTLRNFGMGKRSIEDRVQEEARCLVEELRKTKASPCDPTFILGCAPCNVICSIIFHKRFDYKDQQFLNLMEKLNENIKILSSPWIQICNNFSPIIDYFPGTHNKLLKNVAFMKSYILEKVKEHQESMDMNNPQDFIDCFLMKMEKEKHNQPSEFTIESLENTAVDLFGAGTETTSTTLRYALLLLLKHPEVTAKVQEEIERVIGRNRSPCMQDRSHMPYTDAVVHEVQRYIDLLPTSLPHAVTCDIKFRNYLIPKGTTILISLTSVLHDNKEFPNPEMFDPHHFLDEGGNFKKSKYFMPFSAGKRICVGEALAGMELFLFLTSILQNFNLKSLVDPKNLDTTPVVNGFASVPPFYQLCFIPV
SMILES,"activity, negative = inhibition",AC50
Cc1cc(O)c(/C=N/Nc2cccc(Cl)c2)c(=O)o1,–,3160 nM (active)
CC(=O)OC[C@@H]1O[C@H](CCO/N=C(\C)CCN2CCCc3nc(C)c(C)cc32)C=C[C@@H]1OC(C)=O,-1.93% [at 11.4 µM],–
COc1cccc(-c2cncnc2NCc2cccs2)c1,–,398 nM (active)
COC(=O)c1c(C)oc2ccc(N(C(=O)c3ccncc3)S(=O)(=O)c3ccccc3)cc12,–,2510 nM (active)
Cc1nc(C(=O)Nc2ccc(Cl)cc2Cl)nn1-c1cc(OC(C)C)c(Cl)cc1Cl,–,2510 nM (active)
CCC(c1nnnn1CC1CCCO1)N(CCN1CCOCC1)Cc1cc2cc(C)ccc2[nH]c1=O (centres undefined),–,inactive
C[C@]12CC[C@H]3c4ccc(O)cc4CC[C@@H]3[C@H]1C/C(=N/O)[C@H]2O,21.3% [at 11.4 µM],–
COc1ccc2cc(CCNC(=O)C3CC3)c(=O)[nH]c2c1,-6.56%,–
CCOc1ccc2c(ccc(/C=C\c3cc(C)c4cccnc4c3O)[n+]2C)c1,5.89% [at 11.4 µM],–
CCC(=O)Nc1ccccc1C(=O)OCC(=O)c1cccc2ccccc12,–,2240 nM (active)
COc1ccc2nc3oc(C(=O)NCc4cccs4)cc3cc2c1,-10.2%,–
COc1ccc(Nc2ncnc3sc(-c4ccccc4)cc23)cc1,–,3980 nM (active)
N#CCCn1c(=O)cnc2cnc(OCc3ccccc3)nc21,-2.69%,–
O=C(N/N=C/C=C/c1ccc([N+](=O)[O-])cc1)c1cccs1,-12.7%,–
Cc1ccc(C)c(CN2C(=O)C3CCCN3c3ccc(C#N)cc32)c1 (centres undefined),–,7080 nM (active)
CCC(=O)Nc1ccccc1C(=O)OCC(=O)c1ccccc1,–,631 nM (active)
CC(=O)NC1=NN(c2ccccc2)C(=O)C1,9.39%,–
CC(=O)N1CCC[C@@]2(CCN(c3ccccc3)C2)C1,17.6%,–
Cc1cc(C)n2nc(SCN3C(=O)c4ccccc4C3=O)nc2n1,-0.785%,–
CO[C@H]1COC(=O)[C@@H](CCSC)NC(=O)C/C=C\[C@@H](C)[C@H](OC)COC(=O)[C@@H](OCc2ccccc2)/C=C\[C@@H]1C,19.4% [at 11.4 µM],–
O=C(O)c1cccnc1SCC(=O)N1CCCCCC1,-1.58%,–
C[C@@H]1CCCC(CC(=O)O)(CC(=O)O)C1,9.77% [at 11.4 µM],–

SMILES,"activity, negative = inhibition",AC50
O=c1n(-c2ccccc2)c(=O)n2n1CC[C@H]1/C(=N\OC[C@@H](O)COCc3ccco3)[C@H]3O[C@@H]3[C@@H](O)[C@@H]12,19.1% [at 11.4 µM] and 17% [at 11.4 µM],–
COC(=O)c1cc(NS(=O)(=O)c2ccc(N3CCCCC3)c([N+](=O)[O-])c2)cc(C(=O)OC)c1,–,631 nM (active)
CCn1nc2cc(C(=O)NCC34CC5CC(CC(C5)C3)C4)ccc2c1OC,–,14100 nM (active)
O=C(NCCc1ccc(Cl)cc1)C1CCN(S(=O)(=O)N2CCC3(CC2)OCCO3)CC1,–,7080 nM (active)
O=C(O)CSc1nc2ccccc2[nH]1,-8.67% [at 11.4 µM],–
CS(=O)(=O)Nc1cccc(-c2cncnc2NCc2ccccc2)c1,–,398 nM (active)
Cc1ccc(OCCCC(=O)Nc2ccccc2C(F)(F)F)cc1,–,7940 nM (active)
COc1ccc(-c2nn(-c3ccccc3)cc2/C=N/NC(=O)c2ccc3c(c2)OCO3)cc1,–,3160 nM (active)
CC(C)COP(=O)(OCC(C)C)C(O)c1ccccc1F (centres undefined),-25%,–
O=C(N/N=C\c1cn(-c2ccccc2)nc1-c1ccccc1)c1ccc(Br)o1,–,1580 nM (active)
O=C(NC1CCCCCC1)c1cccs1,-4.04%,–
COc1ccccc1OC[C@H](O)COC(N)=O,37.5% [at 25.6 µM],–
O=C(O)CN(CCN(CC(=O)O)CC(=O)O)CC(=O)O.[Cu],4.98% [at 11.4 µM],–
C=CCSC1=Nc2sccc2C2=NC(=O)CN12,-5.09%,–
CCOc1ccc(CC(C(N)=O)C(N)=O)cc1CN(C)C,-25.3%,–
CCOc1c2ccc(C(=O)NCc3ccc4c(c3)OCO4)cc2nn1CC,–,14100 nM (active)
CCCCCOc1ccc(C(=O)NCC2(c3ccccc3)CCOCC2)cc1,–,2820 nM (active)
CCOc1ccc(CNC(=O)C2CC(=O)N(C3CCCC3)C2)cc1OC (centres undefined),2.04%,–
C[C@@H]1c2ccccc2CN1CC1=NCCN1,9.84%,–
O=C(OCc1ccc(Cl)cc1)c1ccccc1C(=O)c1ccccc1,–,4470 nM (active)
O=c1c(-c2ccc(Cl)cc2)[n+]([O-])c2ccccc2n1OCc1ccccn1,-25.4%,–
CN(C)CCN1C(=O)C(O)=C(C(=O)c2cc3ccccc3o2)C1c1cccc(Br)c1 (centres undefined),-9%,–
